# Test results: PubChem BioAssay AID1159580 (chemical genetic matrix, 2015)
# In all, about 5,500 compounds went through this assay and about 2,000 (36%) were called active. Roughly 18% stayed inconclusive and do not appear here. This is one part of the list. Values without a mark were called inactive. Cut-off read from the data, not from the text of the source: active = normalized growth mostly below about 0.91 (no sharp cut-off); inconclusive = no clear call, values can overlap the other calls; inactive = mostly above about 0.92.
# Assay: chemical genetic growth profiling, strain panel (AID 1159580);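 note: tested at 20 µM; growth read once vehicle control cultures reached saturation at 30 °C; 1 = growth at the plate median or of vehicle wells; lower values mean less growth of the strain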
# Details: S. cerevisiae deletion strains, growth OD
smiles,measurement,setting,value
CCOC(=O)C(=O)C1(C(=O)OCC)Oc2cc(OC)cc(OC)c2C(=O)C1c1ccccc1 (stereo not given),normalized growth,"locus YAL021C, strain ccr4, stronger effect = lower value",0.981
same,normalized growth,"locus YAL026C, strain drs2, stronger effect = lower value",0.96
same,normalized growth,"locus YAL030W, strain snc1, stronger effect = lower value",0.96
same,normalized growth,"locus YBL061C, strain skt5, stronger effect = lower value",0.951
same,normalized growth,"locus YBR009C, strain hhf1, stronger effect = lower value",0.908
same,normalized growth,"locus YBR021W, strain FUR4, stronger effect = lower value",0.818 (active)
same,normalized growth,"locus YBR023C, strain chs3, stronger effect = lower value",0.954
same,normalized growth,"locus YBR171W, strain sec66, stronger effect = lower value",0.939
same,normalized growth,"locus YBR229C, strain ROT2, stronger effect = lower value",0.986
same,normalized growth,"locus YBR231C, strain swc5, stronger effect = lower value",0.961
same,normalized growth,"locus YBR279W, strain paf1, stronger effect = lower value",0.965
same,normalized growth,"locus YCL011C, strain gbp2, stronger effect = lower value",0.925
same,normalized growth,"locus YCL016C, strain dcc1, stronger effect = lower value",0.972
same,normalized growth,"locus YCL029C, strain bik1, stronger effect = lower value",0.989
same,normalized growth,"locus YCL061C, strain MRC1, stronger effect = lower value",0.938
same,normalized growth,"locus YCL069W, strain vba3, stronger effect = lower value",0.96
same,normalized growth,"locus YCR088W, strain abp1, stronger effect = lower value",0.967
same,normalized growth,"locus YDL005C, strain med2, stronger effect = lower value",0.961
same,normalized growth,"locus YDL035C, strain GPR1, stronger effect = lower value",0.967
same,normalized growth,"locus YDL040C, strain nat1, stronger effect = lower value",0.961
same,normalized growth,"locus YDL074C, strain BRE1, stronger effect = lower value",0.913
same,normalized growth,"locus YDL101C, strain DUN1, stronger effect = lower value",0.959
same,normalized growth,"locus YDL185W, strain tfp1, stronger effect = lower value",0.969
same,normalized growth,"locus YDL192W, strain arf1, stronger effect = lower value",0.945
same,normalized growth,"locus YDR001C, strain nth1, stronger effect = lower value",0.947
same,normalized growth,"locus YDR069C, strain doa4, stronger effect = lower value",0.967
same,normalized growth,"locus YDR101C, strain arx1, stronger effect = lower value",0.955
same,normalized growth,"locus YDR137W, strain rgp1, stronger effect = lower value",0.904
same,normalized growth,"locus YDR159W, strain sac3, stronger effect = lower value",0.928
same,normalized growth,"locus YDR162C, strain NBP2, stronger effect = lower value",0.987
same,normalized growth,"locus YDR195W, strain ref2",1.01
same,normalized growth,"locus YDR297W, strain sur2, stronger effect = lower value",0.949
same,normalized growth,"locus YDR318W, strain mcm21, stronger effect = lower value",0.936
same,normalized growth,"locus YDR334W, strain swr1, stronger effect = lower value",0.965
same,normalized growth,"locus YDR335W, strain msn5, stronger effect = lower value",0.971
same,normalized growth,"locus YDR388W, stronger effect = lower value",0.968
same,normalized growth,"locus YDR392W, strain spt3, stronger effect = lower value",0.767
same,normalized growth,"locus YDR502C, strain sam2, stronger effect = lower value",0.928
same,normalized growth,"locus YEL003W, strain gim4, stronger effect = lower value",0.948
same,normalized growth,"locus YEL037C, strain rad23, stronger effect = lower value",0.964
same,normalized growth,"locus YEL061C, strain CIN8 (second series), stronger effect = lower value",0.929
same,normalized growth,"locus YEL061C, strain CIN8, stronger effect = lower value",0.99
same,normalized growth,"locus YER015W, strain faa2, stronger effect = lower value",0.952
same,normalized growth,"locus YER016W, strain bim1, stronger effect = lower value",0.976
same,normalized growth,"locus YER110C, stronger effect = lower value",0.953
same,normalized growth,"locus YER111C, strain swi4, stronger effect = lower value",0.946
same,normalized growth,"locus YER155C, strain BEM2 (second series), stronger effect = lower value",0.875
same,normalized growth,"locus YER155C, strain BEM2, stronger effect = lower value",0.966
same,normalized growth,"locus YER167W, strain BCK2, stronger effect = lower value",0.97
same,normalized growth,"locus YFR010W, strain ubp6, stronger effect = lower value",0.956
same,normalized growth,"locus YGL078C, strain dbp3, stronger effect = lower value",0.938
same,normalized growth,"locus YGL086W, strain mad1, stronger effect = lower value",0.942
same,normalized growth,"locus YGL167C, strain pmr1, stronger effect = lower value",0.911 (active)
same,normalized growth,"locus YGL173C, strain kem1, stronger effect = lower value",0.947
same,normalized growth,"locus YGL227W, strain vid30, stronger effect = lower value",0.926
same,normalized growth,"locus YGL240W, strain doc1, stronger effect = lower value",0.911
same,normalized growth,"locus YGL248W, strain PDE1, stronger effect = lower value",0.945
same,normalized growth,"locus YGL253W, strain hxk2, stronger effect = lower value",0.972
same,normalized growth,"locus YGR135W, strain pre9, stronger effect = lower value",0.915
same,normalized growth,"locus YGR252W, strain gcn5, stronger effect = lower value",0.791
same,normalized growth,"locus YHR013C, strain ard1, stronger effect = lower value",0.95
same,normalized growth,"locus YHR027C, strain rpn1, stronger effect = lower value",0.987
same,normalized growth,"locus YHR030C, strain SLT2, stronger effect = lower value",0.993
same,normalized growth,"locus YHR079C, strain IRE1 (second series), stronger effect = lower value",0.961
same,normalized growth,"locus YHR094C, strain hxt1, stronger effect = lower value",0.951
same,normalized growth,"locus YHR129C, strain ARP1, stronger effect = lower value",0.966
same,normalized growth,"locus YHR142W, strain chs7, stronger effect = lower value",0.95
same,normalized growth,"locus YHR200W, strain rpn10, stronger effect = lower value",0.942
same,normalized growth,"locus YIL066C, strain RNR3, stronger effect = lower value",0.983
same,normalized growth,"locus YIL073C, strain SPO22, stronger effect = lower value",0.929
same,normalized growth,"locus YIL125W, strain kgd1, stronger effect = lower value",0.971
same,normalized growth,"locus YIR030C, strain dcg1, stronger effect = lower value",0.962
same,normalized growth,"locus YJL092W, strain hpr5, stronger effect = lower value",0.941
same,normalized growth,"locus YJL095W, strain BCK1 (second series), stronger effect = lower value",0.973
same,normalized growth,"locus YJL095W, strain BCK1, stronger effect = lower value",0.907
same,normalized growth,"locus YJL115W, strain asf1, stronger effect = lower value",0.979
same,normalized growth,"locus YJL129C, strain trk1, stronger effect = lower value",0.862 (active)
same,normalized growth,"locus YJL134W, strain LCB3, stronger effect = lower value",0.989
same,normalized growth,"locus YJL154C, strain vps35, stronger effect = lower value",0.968
same,normalized growth,"locus YJL164C, strain tpk1, stronger effect = lower value",0.95
same,normalized growth,"locus YJL166W, strain qcr8, stronger effect = lower value",0.926
same,normalized growth,"locus YJL168C, strain set2, stronger effect = lower value",0.966
same,normalized growth,"locus YJL187C, strain SWE1 (second series), stronger effect = lower value",0.948
same,normalized growth,"locus YJL187C, strain SWE1, stronger effect = lower value",0.953
same,normalized growth,"locus YJR043C, strain POL32, stronger effect = lower value",0.998
same,normalized growth,"locus YKL009W, strain mrt4, stronger effect = lower value",0.899
same,normalized growth,"locus YKL068W, stronger effect = lower value",0.955
same,normalized growth,"locus YKL085W, strain MDH1 (second series), stronger effect = lower value",0.959
same,normalized growth,"locus YKL085W, strain MDH1, stronger effect = lower value",0.959
same,normalized growth,"locus YKL160W, strain elf1, stronger effect = lower value",0.966
same,normalized growth,"locus YKL190W, strain CNB1, stronger effect = lower value",0.989
same,normalized growth,"locus YKR001C, strain vps1, stronger effect = lower value",0.958
same,normalized growth,"locus YKR026C, strain gcn3, stronger effect = lower value",0.932
same,normalized growth,"locus YKR091W, strain srl3, stronger effect = lower value",0.929 (active)
same,normalized growth,"locus YLL001W, strain dnm1, stronger effect = lower value",0.964
same,normalized growth,"locus YLL026W, stronger effect = lower value",0.969
same,normalized growth,"locus YLL041C, strain sdh2, stronger effect = lower value",0.966
same,normalized growth,"locus YLR027C, strain aat2, stronger effect = lower value",0.95
same,normalized growth,"locus YLR039C, strain RIC1, stronger effect = lower value",0.983
same,normalized growth,"locus YLR058C, strain SHM2, stronger effect = lower value",0.959
same,normalized growth,"locus YLR102C, strain apc9, stronger effect = lower value",0.962
same,normalized growth,"locus YLR221C, strain rsa3, stronger effect = lower value",0.91
same,normalized growth,"locus YLR258W, strain gsy2, stronger effect = lower value",0.959
same,normalized growth,"locus YLR262C, strain YPT6 (second series), stronger effect = lower value",0.906
same,normalized growth,"locus YLR262C, strain YPT6, stronger effect = lower value",0.978
same,normalized growth,"locus YLR268W, strain sec22, stronger effect = lower value",0.955
same,normalized growth,"locus YLR320W, strain mms22, stronger effect = lower value",0.889
same,normalized growth,"locus YLR330W, strain CHS5, stronger effect = lower value",0.906 (active)
same,normalized growth,"locus YLR342W, strain FKS1, stronger effect = lower value",0.919
same,normalized growth,"locus YLR357W, strain rsc2, stronger effect = lower value",0.916
same,normalized growth,"locus YLR370C, strain arc18, stronger effect = lower value",0.938
same,normalized growth,"locus YLR371W, strain rom2, stronger effect = lower value",0.962
same,normalized growth,"locus YLR384C, strain iki3, stronger effect = lower value",0.95
same,normalized growth,"locus YLR418C, strain cdc73, stronger effect = lower value",0.804 (active)
same,normalized growth,"locus YML016C, strain PPZ1, stronger effect = lower value",0.989
same,normalized growth,"locus YML032C, strain rad52, stronger effect = lower value",0.961
same,normalized growth,"locus YML120C, strain ndi1, stronger effect = lower value",0.919
same,normalized growth,"locus YML124C, strain tub3, stronger effect = lower value",0.94
same,normalized growth,"locus YMR058W, strain fet3, stronger effect = lower value",0.946
same,normalized growth,"locus YMR078C, strain ctf18, stronger effect = lower value",0.94
same,normalized growth,"locus YMR125W, strain sto1, stronger effect = lower value",0.979
same,normalized growth,"locus YMR129W, stronger effect = lower value",0.936
same,normalized growth,"locus YMR205C, strain PFK2, stronger effect = lower value",0.877
same,normalized growth,"locus YMR223W, strain ubp8, stronger effect = lower value",0.949
same,normalized growth,"locus YMR231W, strain pep5, stronger effect = lower value",0.988
same,normalized growth,"locus YMR307W, strain GAS1, stronger effect = lower value",0.949
same,normalized growth,"locus YNL067W, strain RPL9B, stronger effect = lower value",0.965
same,normalized growth,"locus YNL071W, strain lat1, stronger effect = lower value",0.915 (active)
same,normalized growth,"locus YNL153C, strain GIM3, stronger effect = lower value",0.986
same,normalized growth,"locus YNL209W, strain ssb2, stronger effect = lower value",0.972
same,normalized growth,"locus YNL233W, strain BNI4, stronger effect = lower value",0.917
same,normalized growth,"locus YNL248C, strain rpa49, stronger effect = lower value",0.986
same,normalized growth,"locus YNL250W, strain rad50, stronger effect = lower value",0.96
same,normalized growth,"locus YNL271C, strain bni1, stronger effect = lower value",0.976
same,normalized growth,"locus YNL298W, strain CLA4, stronger effect = lower value",0.965
same,normalized growth,"locus YNL307C, strain MCK1, stronger effect = lower value",0.888 (active)
same,normalized growth,"locus YNL322C, strain KRE1 (second series), stronger effect = lower value",0.948
same,normalized growth,"locus YNL322C, strain KRE1, stronger effect = lower value",0.983
same,normalized growth,"locus YNR049C, strain mso1, stronger effect = lower value",0.966
same,normalized growth,"locus YNR052C, strain pop2, stronger effect = lower value",0.985
same,normalized growth,"locus YOL012C, strain htz1",1.05
same,normalized growth,"locus YOL147C, strain pex11, stronger effect = lower value",0.94
same,normalized growth,"locus YOR001W, strain rrp6, stronger effect = lower value",0.987
same,normalized growth,"locus YOR061W, strain CKA2, stronger effect = lower value",1
same,normalized growth,"locus YOR069W, strain VPS5, stronger effect = lower value",0.979
same,normalized growth,"locus YOR070C, strain gyp1, stronger effect = lower value",0.968
same,normalized growth,"locus YOR080W, strain dia2, stronger effect = lower value",0.965
same,normalized growth,"locus YOR083W, strain WHI5, stronger effect = lower value",0.956
same,normalized growth,"locus YOR106W, strain vam3, stronger effect = lower value",0.974
same,normalized growth,"locus YOR136W, strain idh2, stronger effect = lower value",0.962
same,normalized growth,"locus YOR144C, strain elg1, stronger effect = lower value",0.959
same,normalized growth,"locus YOR184W, strain ser1, stronger effect = lower value",0.876
same,normalized growth,"locus YOR265W, strain rbl2, stronger effect = lower value",0.964
same,normalized growth,"locus YOR270C, strain vph1, stronger effect = lower value",0.878
same,normalized growth,"locus YOR290C, strain snf2, stronger effect = lower value",0.863 (active)
same,normalized growth,"locus YOR316C, strain cot1, stronger effect = lower value",0.963
same,normalized growth,"locus YPL051W, strain arl3, stronger effect = lower value",0.984
same,normalized growth,"locus YPL078C, strain atp4, stronger effect = lower value",0.964
same,normalized growth,"locus YPL106C, strain sse1, stronger effect = lower value",0.943
same,normalized growth,"locus YPL240C, strain hsp82, stronger effect = lower value",0.968
same,normalized growth,"locus YPR119W, strain clb2, stronger effect = lower value",0.946
same,normalized growth,"locus YPR141C, strain kar3, stronger effect = lower value",0.951
same,normalized growth,"locus YPR163C, strain tif3, stronger effect = lower value",0.97
same,normalized growth,"locus YPR167C, strain met16, stronger effect = lower value",0.929
same,normalized growth,"strain wtn01, stronger effect = lower value",0.945
